From PubChem
Sampled rows, rich in hits. Any-hit rate of the full collection: about 4.6%.
USP10 inh: human USP10 deubiquitinase inhibition; Q14694; inhibition, % at 20 µM; 1.1% of 47,000 active; purified USP10, Ub-rhodamine fluorescence, 60 min
UCHL1 block: inhibitors of human UCHL1 deubiquitinase. P09936. purified UCHL1, Ub-rhodamine cleavage fluorescence. inhibition, % at 20 µM. 0.2% of 47,000 active. AID 1645859
Target sequence (P09936 whole entry, looked up): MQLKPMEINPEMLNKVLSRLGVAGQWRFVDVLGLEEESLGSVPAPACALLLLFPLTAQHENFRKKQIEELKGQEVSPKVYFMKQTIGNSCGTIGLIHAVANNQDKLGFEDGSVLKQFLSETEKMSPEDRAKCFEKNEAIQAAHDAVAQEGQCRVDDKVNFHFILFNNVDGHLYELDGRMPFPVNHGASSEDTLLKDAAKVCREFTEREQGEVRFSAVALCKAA
USP8 inh: human USP8 deubiquitinase inhibition. P40818. purified USP8, Ub-rhodamine cleavage fluorescence, 30 min. inhibition, % at 20 µM. 4.2% of 47,000 active
USP7 inh: human USP7 deubiquitinase inhibition. inhibition, % at 20 µM. AID 1645854. purified USP7, Ub-rhodamine cleavage fluorescence. Q93009. 0.3% of 47,000 active
* hit, by the source's call. No stated cut-off is given here; in the data, active means inhibition above about 30%; inactive means the rest.

SMILES	USP10 inh	UCHL1 block	USP8 inh	USP7 inh
COc1ccccc1CNC(=O)C1c2ccccc2C(=O)N1c1ccc(F)cc1 (stereo not given)	4.4	4.7	10.2	-8.1
Cn1cccc1C(=O)N[C@H]1CN(Cc2ccoc2)[C@@H]2CCCO[C@H]12	0.0	0.1	-101.9	4.2
CC(C)Cc1ccc(-c2cc(-c3ccc(C(F)(F)F)cc3)c(C#N)c(=O)[nH]2)cc1	63.6*	-2.0	11.5	35.1*
Cc1ccc(NC(=O)Nc2ccc(C)n(CC(=O)Nc3ccccc3)c2=O)cc1	39.1*	2.2	44.9*	20.5
Cc1nn(-c2ccccc2)c2[nH]c(=O)c(CNCCN3CCOCC3)cc12	1.6	2.0	22.5	5.9
COc1ccc(Cl)cc1NC(=O)Cn1c(=O)n(CCC(=O)NC2CCCC2)c(=O)c2ccccc21	42.9*	2.2	24.3	-7.2
NC(=O)c1cccc(-c2cccc(C3CN(C(=O)c4ccn[nH]4)CCO3)n2)c1 (stereo not given)	1.5	-2.3	22.3	3.2
COc1ccc(Nc2nnc(Cc3ccccc3)c(=O)[nH]2)cc1	11.2	1.1	24.7	8.3
COc1ccc(C2Nc3ccccc3C(=O)N2c2ccc3c(c2)OCO3)cc1O (stereo not given)	-0.6	3.1	56.6*	-2.4
FC(F)(F)c1ccc(N2CCC(Cc3ccccc3)CC2)nc1	-5.7	-3.2	17.6	-52.5
COc1ccc(NC(=O)Cn2c(=O)n(Cc3ccco3)c(=O)c3ccc(C(=O)NC4CCCC4)cc32)cc1	49.0*	0.7	60.2*	13.3
Cn1c(C2CCN(C(=O)Cc3ccccc3F)C2)nc2ccncc21 (stereo not given)	-2.3	0.3	0.0	-1.1
O=S(=O)(Nc1ncnc2sccc12)c1cc(F)ccc1F	-4.7	-82.4	-47.6	-54.7
O=C(Nc1nc2c(s1)CN(C(=O)/C=C/c1ccco1)CC2)C1CCCO1 (stereo not given)	-7.7	-99.8	41.3*	-153.2
Cc1ccc2[nH]c3c(=O)n(CCC4=CCCCC4)cnc3c2c1	0.6	3.2	30.7*	10.3
CN(Cc1ccccc1)C(=O)Cn1c(=O)[nH]c2c(-c3ccccc3)c[nH]c2c1=O	-8.3	-9.1	46.0*	0.7
COc1cc(CN2CCC3(CC2)Nc2ccccc2C2=NCCN23)ccc1O	-0.5	-1.0	10.3	3.6
CCCn1c(=O)c2nscc2n(CC(=O)Nc2ccccc2)c1=O	0.0	0.1	-1.6	0.2
CC1=C[C@H]2[C@@H](CC1)[C@H](C)CC[C@H]2C(C)C(=O)O (stereo not given in full)	3.6	2.7	4.9	5.1
Cn1cc(CN2C[C@H]3C[C@H](C(=O)NC4CCC4)[C@@H](C2)O3)cn1	-1.5	-1.5	-10.6	4.3
CCNC(=O)N1CCc2c(cccc2-n2nnc(C(=O)N(C)Cc3ccco3)c2C)C1	-7.6	-2.5	36.7*	-6.9
CC1=C(C)C(N(c2ccccc2)c2ccccc2)N(CCC(C)C)C1=O (stereo not given)	9.3	10.2	95.1*	-8.4
O=c1c2ccccc2oc2nc(-c3cccs3)n(-c3ccccc3)c(=O)c12	21.9	49.4*	97.5*	80.0*
CC(C)(C)c1ccc(C(=O)OCC(=O)Nc2ccc3c(c2)OCO3)cc1	1.6	3.2	12.1	9.3
COc1cc(C(=O)NCC(c2cccnc2)N2CCN(c3ccccc3F)CC2)cc(OC)c1OC (stereo not given)	-2.7	-0.2	0.0	-1.3
SMILES	USP10 inh	UCHL1 block	USP8 inh	USP7 inh
Cc1cc(NCCC(=O)NCc2ccccc2)n2nc(-c3cccnc3)nc2n1	-2.0	-0.7	-8.0	-0.1
COc1ccc(-c2cc3nc([C@H](C)NC(=O)Cc4cccc(F)c4)nn3cn2)cc1	28.8	37.8*	9.2	52.2*
O=c1[nH]c(C2CCN(S(=O)(=O)c3ccc(S(=O)(=O)N4CCOCC4)cc3)CC2)nc2c1nnn2Cc1cccc(Cl)c1	28.4	5.5	34.9*	8.8
Cc1cc(=O)[nH]c(N2CCN(c3ccc(Cl)cc3)CC2)n1	3.0	0.9	24.7	-18.2
Cc1cc(F)ccc1NC(=O)Cc1nnc(-c2ccc3ncccc3c2)o1	-3.2	-0.7	46.9*	4.7
Cc1cc(C(=O)COC(=O)c2ccc(C(C)(C)C)cc2)c(C)n1Cc1ccc2c(c1)OCO2	0.3	0.3	34.1*	2.8
COC(=O)CCC(c1ncc(C(F)(F)F)cc1Cl)S(=O)(=O)c1ccccc1 (stereo not given)	0.0	1.3	31.3*	3.8
O=C(COc1ccc(N2CC(C(=O)NCc3ccc4c(c3)OCO4)CC2=O)cc1)Nc1ccc(Cl)cc1 (stereo not given)	38.2*	4.2	24.9	22.5
Cc1ccc(Cl)cc1N1CCN(C(=O)c2cn(C)nn2)CC1	1.6	4.3	13.7	1.7
O=C(O)c1cn(Cc2ccc(F)cc2)c(=O)c2ccccc12	-0.4	-5.1	13.7	-6.6
Cc1ccc(NC(=O)Cn2cnc(-c3noc(-c4cccnc4)n3)c2)cc1	-8.0	-1.8	-3.6	2.8
O=c1c(O)c(-c2ccc(O)c(O)c2)oc2cc(O)cc(O)c12	16.6	34.2*	17.9	-7.9
COc1cccc2cc(C(=O)NCc3cnn4ccccc34)oc12	-1.2	-1.3	-18.3	0.5
Cc1ccc(-c2nnc(-c3ccccc3)o2)cc1S(=O)(=O)N1CCCC1	4.2	4.1	-6.4	3.3
O=C(Cn1cc(S(=O)(=O)Cc2ccccc2)c2ccccc21)Nc1ccccc1	-4.8	-8.3	33.5*	-0.4
COc1ccc(-c2nn(-c3ccccc3)cc2C(=O)Nc2ccc(N3CCOCC3)cc2)cc1	-0.2	7.8	60.6*	0.5
COc1ccc(-c2nc(C)c(C(=O)NCCc3ccc(S(N)(=O)=O)cc3)s2)cc1	30.3*	-1.2	37.3*	-0.5
O=C(Nc1ccc(F)c(F)c1)c1cn[nH]c1S(=O)(=O)Nc1ccccc1	6.6	1.6	-53.4	2.9
Cc1cc(C)c(NC(=O)CCCc2nc(-c3ccccc3)no2)c(C)c1	6.4	-0.6	-13.8	0.0
CCN(CC)S(=O)(=O)c1ccc2[nH]c(=O)cc(C(=O)Nc3ccc4c(c3)OCO4)c2c1	16.1	-0.5	59.5*	1.2
CNc1cc(C2CCCN2C(=O)c2cc3c([nH]c2=O)CCCC3)ccn1 (stereo not given)	0.3	-1.0	2.9	0.7
COc1ccc(Cl)cc1NC(=O)Cn1c(=O)n(CCCCC(=O)NCCc2ccccc2)c(=O)c2ccccc21	43.2*	0.2	42.2*	1.7
COc1ccc(CCNC(=O)CCCCn2c(=O)c3ccccc3n(Cc3cccc(Cl)c3)c2=O)cc1OC	1.3	5.2	2.5	6.5
O=C(Nc1ccc(Cl)cc1)C1CCN(c2nc3nc[nH]c(=O)c3s2)CC1	1.9	-4.1	-3.5	-2.8
O=C(Cn1c(=O)[nH]c2c(-c3ccccc3F)c[nH]c2c1=O)NC1CCCCC1	16.6	-1.6	34.5*	13.3
CCOC(=O)N1CCN(C(=O)c2cn(CC)c3ccc(S(=O)(=O)N4CCc5ccccc5C4)cc3c2=O)CC1	-0.1	1.3	46.3*	0.1
CN(C)CCN1[C@H]2CCN(Cc3ccccn3)CC[C@@H]2Oc2ccccc2S1(=O)=O	-2.5	-5.4	-4.0	-2.4
O=C(c1noc2c1CCCC2)N1CCNCC1c1ccccc1 (stereo not given)	1.1	0.6	3.3	2.1
Cc1ccc(NCc2cc3c(C(C)(C)C)nn(-c4ccc(Cl)cc4)c3[nH]c2=O)cc1C	8.6	-1.0	88.2*	4.2
Cc1nc(Nc2ccccn2)sc1-c1ccccc1	1.8	1.3	-3.5	-7.0
